In PubChem BioAssay (Tox21):
Results filed as inconclusive are left out. Active and inactive are the calls of the source. Unless noted, calls follow the shape of the dose curve; as a rule, active = well fitted curve in the direction sought with a large enough effect in the repeat runs; inconclusive = weak or mixed curves; inactive = no such curve, though single readings can be large; an effect the other way counts as inactive or inconclusive.

Key:
[1] = target: Aryl hydrocarbon receptor (Homo sapiens) (UniProt P35869); assay: qHTS assay to identify small molecule that activate the aryl hydrocarbon receptor (AhR) signaling pathway (AID 743085);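 also: HG2L7.5c1 human HepG2 liver cells with stably integrated DRE-driven firefly reporter; series mostly up to about 70 µM; nearly all actives have a fitted effect of over 15% in size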
How it was run: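 Luminescence (ONE-Glo) from a dioxin-responsive-element luciferase reporter in HG2L7.5c1 HepG2 cells after 24 hr compound exposure at 37C; viability measured by CellTiter-Fluor fluorescence beforehand.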

[2] = target: Peroxisome proliferator-activated receptor gamma (Homo sapiens) (UniProt P37231); assay: qHTS assay to identify small molecule agonists of the peroxisome proliferator-activated receptor gamma (PPARg) signaling pathway (AID 743094; active = well fitted activation curve with a large enough effect in the signal ratio in the repeat runs, not every such curve was filed as active; the % refers to the signal ratio)
How it was run: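 GeneBLAzer PPARg UAS-bla HEK293H cells were plated, rested 5 h, then exposed to compounds for 17 h at 37C. Beta-lactamase activity was read by LiveBLAzer B/G FRET substrate fluorescence after 1 h at room temperature.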

[3] = qHTS assay for small molecule agonists of the antioxidant response element (ARE) signaling pathway - cell viability counter screen (AID 743203; calls by dose curve; also: nearly all actives have a fitted effect of over 55% in size; also: potency is read from the fitted curve at half-maximal effect)
How it was run: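 ARE-bla HepG2 cells were plated, rested 5 h at 37C/5% CO2, then exposed to compounds in DMSO for 16 h. Viability was read as CellTiter-Glo luminescence after 30 min at room temperature, in the same wells as the ARE screen.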

[4] = qHTS assay for small molecule activators of the heat shock response signaling pathway (AID 743210; active = well fitted activation curve with a large enough effect in the signal ratio in the repeat runs, with a control signal flat, not every such curve was filed as active; the % refers to the signal ratio;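 also: HeLa cells with beta-lactamase reporter driven by heat shock elements; series mostly up to about 63 µM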)
How it was run: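 In HSE-bla HeLa cells, 5 h compound incubation (37 C) precedes addition of LiveBLAzer B/G substrate; after 2.5 h at room temperature, fluorescence intensity indicates reporter induction.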

[5] = qHTS assay to identify small molecule agonists of the peroxisome proliferator-activated receptor delta (PPARd) signaling pathway - cell viability counter screen (AID 743211); also: nearly all actives have a fitted effect of over 55% in size
How it was run: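 Viability was measured as CellTiter-Glo luminescence (30 min, room temperature) in the same wells as the beta-lactamase readout. GeneBLAzer PPARd UAS-bla HEK293H cells received compound after 5 h plating and were incubated 17 h at 37 C.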

[6] = target: Bile acid receptor (Homo sapiens) (UniProt Q96RI1); assay: qHTS assay to identify small molecule antagonists of the farnesoid-X-receptor (FXR) signaling pathway (AID 743217; active = well fitted inhibition curve with a large enough effect in the signal ratio in the repeat runs, not every such curve was filed as active; the % refers to the signal ratio)
How it was run: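 FXR-UAS-bla HEK 293T cells (beta-lactamase reporter) given compound plus chenodeoxycholic acid (50 uM final), 16 h at 37C. LiveBLAzer B/G FRET substrate added for 2 h at room temperature; fluorescence read.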

[7] = qHTS assay to identify small molecule agonists of the farnesoid-X-receptor (FXR) signaling pathway - cell viability counter screen (AID 743218); also: nearly all actives have a fitted effect of over 45% in size
How it was run: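 FXR-UAS-bla HEK 293T cells exposed to compounds for 16 h at 37C. Cytotoxicity read in the same wells by CellTiter-Glo luminescence after 30 min at room temperature, following the beta-lactamase FRET read.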

[8] = target: Bile acid receptor (Homo sapiens) (UniProt Q96RI1); assay: qHTS assay to identify small molecule agonists of the farnesoid-X-receptor (FXR) signaling pathway (AID 743220; active = well fitted activation curve with a large enough effect in the signal ratio in the repeat runs, not every such curve was filed as active; the % refers to the signal ratio)
How it was run: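 Beta-lactamase reporter under UAS control in GeneBLAzer FXR HEK 293T cells (5000/well) measured with LiveBLAzer FRET substrate after 2 h at room temperature. Compound exposure lasted 16 h at 37C.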

[9] = qHTS assay to identify small molecule antagonists of the farnesoid-X-receptor (FXR) signaling pathway - cell viability counter screen (AID 743221; active = well fitted cell-killing curve with a large enough effect in the repeat runs, not every such curve was filed as active; also: nearly all actives have a fitted effect of over 50% in size)
How it was run: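 Cytotoxicity counter screen run in the FXR-bla reporter wells: HEK 293T cells exposed to compound with 50 uM (final) chenodeoxycholic acid for 16 h, 37 C, then viability measured by CellTiter-Glo luminescence after 30 min, room temperature.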

[10] = target: Vitamin D3 receptor (Homo sapiens) (UniProt P11473); assay: qHTS assay to identify small molecule agonists of the vitamin D receptor (VDR) signaling pathway (AID 743222; calls by dose curve)
How it was run: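 VDR-bla cells plated 4 h at 37 C, then exposed to compounds for 16 h at 37 C. Beta-lactamase reporter activity measured by fluorescence after 2 h room-temperature loading with LiveBLAzer B/G FRET substrate.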

[11] = qHTS assay to identify small molecule that activate the aryl hydrocarbon receptor (AhR) signaling pathway - cell viability counter screen (AID 743086);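 also: HepG2 liver cells carrying the AhR DRE luciferase reporter; series mostly up to about 70 µM; nearly all actives have a fitted effect of over 45% in size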
How it was run: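 Cytotoxicity counter screen: CellTiter-Fluor signal (30 min, 37 C) in 4000 HepG2 cells/well carrying the DRE-luciferase reporter, following 24 h compound exposure at 37 C.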

[12] = qHTS assay to identify small molecule antagonists of the peroxisome proliferator-activated receptor gamma (PPARg) signaling pathway - cell viability counter screen (AID 743194); also: nearly all actives have a fitted effect of over 55% in size
How it was run: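 Viability was measured as CellTiter-Glo luminescence in GeneBLAzer PPARg UAS-bla HEK293H cells. These cells had been exposed 17 h at 37 C to compounds together with rosiglitazone at 50 nM final, with the beta-lactamase readout taken in the same wells.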

[13] = qHTS assay for small molecule agonists of the antioxidant response element (ARE) signaling pathway (AID 743202; active = well fitted activation curve with a large enough effect in the signal ratio in the repeat runs, not every such curve was filed as active; the % refers to the signal ratio; also: potency is read from the fitted curve at half-maximal effect)
How it was run: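 An ARE-responsive beta-lactamase gene stably integrated in HepG2 cells serves as reporter. After 5 h plating and 16 h compound incubation at 37 C, fluorescence of the B/G FRET substrate was measured.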

[14] = qHTS assay for small molecule activators of the heat shock response signaling pathway - cell viability counter screen (AID 743209); also: nearly all actives have a fitted effect of over 50% in size
How it was run: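 HSE-bla HeLa cells plated overnight, then exposed to Tox21 compounds (23 nL in DMSO) for 5 h at 37 C. After the bla reporter read, CellTiter-Glo was added in the same wells and luminescence read after 30 min at room temperature.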

[15] = target: Peroxisome proliferator-activated receptor delta (Homo sapiens) (UniProt Q03181); assay: qHTS assay to identify small molecule agonists of the peroxisome proliferator-activated receptor delta (PPARd) signaling pathway (AID 743212; calls by dose curve)
How it was run: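 HEK293H UAS-bla reporter cells, human PPARd system; compounds delivered in DMSO after 5 h plating, then at 37 C. Beta-lactamase FRET read, 2 h RT substrate step.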

[16] = qHTS assay to identify small molecule antagonists of the peroxisome proliferator-activated receptor delta (PPARd) signaling pathway - cell viability counter screen (AID 743213); also: nearly all actives have a fitted effect of over 50% in size
How it was run: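 Viability counter-screen, qHTS format: PPARd-bla HEK293H, L165041 300 nM final, 17 h compound exposure at 37 C, CellTiter-Glo luminescence after 30 min RT.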

[17] = target: Peroxisome proliferator-activated receptor delta (Homo sapiens) (UniProt Q03181); assay: qHTS assay to identify small molecule antagonists of the peroxisome proliferator-activated receptor delta (PPARd) signaling pathway (AID 743215; active = well fitted inhibition curve with a large enough effect in the signal ratio in the repeat runs, not every such curve was filed as active; the % refers to the signal ratio;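 also: cells stimulated with agonist L165041 at 300 nM final during compound exposure; series mostly up to about 62 µM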)
How it was run: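 PPARd-bla HEK293H cells (UAS-bla reporter) preincubated 5 h, then given compound plus 300 nM final L165041 agonist for 17 h at 37 C. Beta-lactamase activity read by LiveBLAzer B/G FRET substrate fluorescence after 2 h at room temperature.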

[18] = target: Vitamin D3 receptor (Homo sapiens) (UniProt P11473); assay: qHTS assay to identify small molecule antagonists of the vitamin D receptor (VDR) signaling pathway (AID 743223; active = well fitted inhibition curve with a large enough effect in the signal ratio in the repeat runs, not every such curve was filed as active; the % refers to the signal ratio)
How it was run: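 Antagonist mode: compound added to VDR-bla cells alongside agonist 1alpha,25-dihydroxyvitamin D3 (3 nM final), incubation 16 h at 37C. Read-out is LiveBLAzer FRET fluorescence, 2 h at room temperature.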

[19] = qHTS assay to identify aromatase inhibitors - cell viability counter screen (AID 743084);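 also: cells stimulated with testosterone during compound exposure; nearly all actives have a fitted effect of over 55% in size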
[20] = target: Peroxisome proliferator-activated receptor gamma (Homo sapiens) (UniProt P37231); assay: qHTS assay to identify small molecule antagonists of the peroxisome proliferator-activated receptor gamma (PPARg) signaling pathway (AID 743191; calls by dose curve; also: series mostly up to about 63 µM; nearly all actives have a fitted effect of over 30% in size)
How it was run: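 Beta-lactamase reporter under UAS control in HEK293H PPARg-bla cells; compound treatment 17 h at 37C. Read-out: fluorescence intensity after 1 h room-temperature incubation with LiveBLAzer B/G FRET substrate.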

Measured: Potency

Peroxisome proliferator-activated receptor delta (Homo sapiens), sequence (Q03181 whole entry, looked up): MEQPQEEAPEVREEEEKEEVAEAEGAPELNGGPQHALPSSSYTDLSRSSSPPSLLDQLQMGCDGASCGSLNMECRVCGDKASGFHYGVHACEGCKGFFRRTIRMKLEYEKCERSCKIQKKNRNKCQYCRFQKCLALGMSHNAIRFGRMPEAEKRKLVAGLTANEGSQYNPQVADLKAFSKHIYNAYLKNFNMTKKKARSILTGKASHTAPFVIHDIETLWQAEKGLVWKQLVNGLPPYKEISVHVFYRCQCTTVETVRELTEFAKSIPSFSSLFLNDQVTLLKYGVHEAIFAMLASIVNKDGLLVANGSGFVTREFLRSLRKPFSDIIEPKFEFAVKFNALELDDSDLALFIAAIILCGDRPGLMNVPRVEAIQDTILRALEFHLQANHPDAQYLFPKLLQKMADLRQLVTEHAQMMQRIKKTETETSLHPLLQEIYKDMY
Vitamin D3 receptor (Homo sapiens), sequence (P11473 whole entry, looked up): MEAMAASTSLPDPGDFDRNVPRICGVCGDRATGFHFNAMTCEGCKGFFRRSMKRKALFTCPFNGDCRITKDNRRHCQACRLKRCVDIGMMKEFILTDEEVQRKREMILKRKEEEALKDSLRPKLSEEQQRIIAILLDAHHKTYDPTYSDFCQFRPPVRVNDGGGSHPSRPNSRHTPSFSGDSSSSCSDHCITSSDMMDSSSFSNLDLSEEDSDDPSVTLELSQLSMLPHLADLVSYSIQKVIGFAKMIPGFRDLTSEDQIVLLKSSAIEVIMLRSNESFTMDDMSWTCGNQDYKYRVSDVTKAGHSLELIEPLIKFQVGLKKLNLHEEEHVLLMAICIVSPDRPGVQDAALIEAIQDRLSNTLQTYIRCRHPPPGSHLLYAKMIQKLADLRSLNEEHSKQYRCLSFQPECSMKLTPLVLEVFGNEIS
Aryl hydrocarbon receptor (Homo sapiens), sequence (P35869 whole entry, looked up): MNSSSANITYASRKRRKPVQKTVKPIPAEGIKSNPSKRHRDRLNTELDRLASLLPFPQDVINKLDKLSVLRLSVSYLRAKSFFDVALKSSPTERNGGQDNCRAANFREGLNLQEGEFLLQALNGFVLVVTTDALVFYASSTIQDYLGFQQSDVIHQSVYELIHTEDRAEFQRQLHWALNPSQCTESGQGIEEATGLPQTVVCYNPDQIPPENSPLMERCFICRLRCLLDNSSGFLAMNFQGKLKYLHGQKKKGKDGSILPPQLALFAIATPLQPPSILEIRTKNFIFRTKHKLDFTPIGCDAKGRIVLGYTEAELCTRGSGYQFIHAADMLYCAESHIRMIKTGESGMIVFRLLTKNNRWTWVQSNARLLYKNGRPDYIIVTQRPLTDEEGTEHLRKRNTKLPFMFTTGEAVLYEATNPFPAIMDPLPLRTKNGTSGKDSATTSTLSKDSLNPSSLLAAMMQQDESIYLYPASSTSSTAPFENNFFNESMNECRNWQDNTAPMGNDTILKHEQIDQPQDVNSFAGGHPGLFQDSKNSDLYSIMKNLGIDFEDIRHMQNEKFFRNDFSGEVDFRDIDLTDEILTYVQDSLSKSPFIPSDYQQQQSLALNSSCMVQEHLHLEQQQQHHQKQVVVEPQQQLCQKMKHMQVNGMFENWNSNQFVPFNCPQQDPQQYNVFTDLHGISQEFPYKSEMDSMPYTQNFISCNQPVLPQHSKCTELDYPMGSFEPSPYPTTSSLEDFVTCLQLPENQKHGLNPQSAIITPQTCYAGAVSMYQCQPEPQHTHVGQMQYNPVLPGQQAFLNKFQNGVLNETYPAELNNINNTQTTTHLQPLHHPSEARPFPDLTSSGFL
Peroxisome proliferator-activated receptor gamma (Homo sapiens), sequence (P37231 whole entry, looked up): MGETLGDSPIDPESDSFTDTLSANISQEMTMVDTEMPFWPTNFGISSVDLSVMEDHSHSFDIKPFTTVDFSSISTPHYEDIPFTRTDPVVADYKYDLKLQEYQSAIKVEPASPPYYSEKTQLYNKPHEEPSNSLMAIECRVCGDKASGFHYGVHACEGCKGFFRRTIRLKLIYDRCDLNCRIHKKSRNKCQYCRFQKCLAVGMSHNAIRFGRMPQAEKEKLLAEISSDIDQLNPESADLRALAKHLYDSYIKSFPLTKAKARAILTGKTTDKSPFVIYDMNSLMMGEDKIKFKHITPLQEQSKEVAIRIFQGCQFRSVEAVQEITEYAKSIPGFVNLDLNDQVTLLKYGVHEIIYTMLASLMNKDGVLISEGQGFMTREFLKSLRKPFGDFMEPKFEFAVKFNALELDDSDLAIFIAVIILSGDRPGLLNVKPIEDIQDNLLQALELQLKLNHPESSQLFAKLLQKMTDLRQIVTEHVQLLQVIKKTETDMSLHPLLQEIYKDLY
Bile acid receptor (Homo sapiens), sequence (Q96RI1 whole entry, looked up): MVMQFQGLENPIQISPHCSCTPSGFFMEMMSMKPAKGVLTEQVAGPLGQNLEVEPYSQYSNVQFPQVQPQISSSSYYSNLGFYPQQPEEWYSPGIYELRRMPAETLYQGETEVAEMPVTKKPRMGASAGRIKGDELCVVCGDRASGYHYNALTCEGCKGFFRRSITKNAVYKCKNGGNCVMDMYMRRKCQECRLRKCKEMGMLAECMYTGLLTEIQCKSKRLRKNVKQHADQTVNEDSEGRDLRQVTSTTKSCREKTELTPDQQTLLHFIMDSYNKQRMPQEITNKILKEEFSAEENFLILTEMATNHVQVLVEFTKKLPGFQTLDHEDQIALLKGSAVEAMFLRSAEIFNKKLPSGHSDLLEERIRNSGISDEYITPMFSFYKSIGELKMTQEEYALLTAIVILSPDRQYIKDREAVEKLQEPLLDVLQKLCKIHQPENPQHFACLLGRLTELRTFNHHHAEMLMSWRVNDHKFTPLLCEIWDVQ

O=[N+]([O-])c1cc[n+]([O-])cc1
active: [3] 30.6 µM
inactive: [1] | [2] | [4] | [5] | [6] | [7] | [8] | [9] | [10]

COc1cc(C(C)(C)C)c(O)c(C(C)(C)C)c1
not listed: [1] | [5] | [19] | [20]
inactive: all other assays above

CC(=O)N(CC(=O)N(C)C)c1ccccc1
not listed: [1] | [2] | [6] | [7] | [11] | [13] | [19] | [20]
inactive: all other assays above

O=C(O)Cn1c(C(=O)Nc2nc(-c3ccccc3Cl)cs2)cc2ccccc21
active: [13] 21.1 µM
not listed: [1] | [2] | [4] | [10] | [11] | [15] | [17]
inactive: all other assays above

O=CNc1ccccc1
not listed: [3] | [14] | [17] | [18] | [19] | [20]
inactive: all other assays above

Cc1cc(NC(=O)C(=O)O)cc(C)c1Oc1ccc(O)c2c1CCC2
not listed: [1] | [2] | [12] | [17] | [18] | [19] | [20]
inactive: all other assays above

Oc1ccc(Cc2ccccc2)cc1
inactive: [11] | [12] | [14] | [15] | [16] | [17] | [7] | [9] | [10]

Nc1ccc(C(=O)N2CC3CC(CN(Cc4ccccc4)C3)C2)cc1
inactive: [12] | [13] | [14] | [5] | [15] | [17] | [6] | [7] | [8] | [9] | [10]

COc1ccc([C@@H]2Sc3ccccc3N(CCN(C)C)C(=O)[C@@H]2OC(C)=O)cc1
inactive: [11] | [12] | [13] | [14] | [4] | [5] | [15] | [7] | [9] | [10]

CCCCCOC(=O)c1ccc(O)cc1
inactive: [1] | [11] | [2] | [12] | [15] | [17] | [8] | [9] | [10]
